One assay has as its system MCC-26. Put plainly: qHTS assay to identify novel small-molecules to repurpose for Merkel cell carcinoma treatment (AID 1296009). Note: nearly all actives have a fitted effect of over 60% in size. To be noted: MCC and control cell lines, CellTiter-Glo viability, 72 h; series mostly up to 46 µM. In short, it runs like this: (§1)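 After compound transfer in DMSO, plates were kept 72 hr at 37 degree celsius. Luminescent ATP signal from CellTiter-Glo served as viability measure, normalized against DMSO and no-cell controls.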

In a further assay the test system is C33A. As to the kind of experiment: Primary qHTS to identify gynecologic anti-cancer compounds using libraries of approved drugs and bioactive compounds (AID 1345084). Note: nearly all actives have a fitted effect of over 55% in size. To be noted: Gynecologic cancer cell panel viability, ATPlite luminescence, 48 h; series mostly up to 57.5 µM. In short, it runs like this:
(§2)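 Luminescence from the ATPlite ATP-monitoring reagent indicates viable cell number; lower signal means cytotoxicity. Cells received compound 16 h after seeding and were exposed for 48 h across five concentrations.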
A general note: In qHTS, concentration-response curves come from the screen itself.

The subject of the next assay is Es-2. The assay is described as above. To be noted: Gynecologic cancer cell panel viability, ATPlite luminescence, 48 h; series mostly up to 57.5 µM. The method, boiled down:
as §2
(In general: Cellular ATP, detected with luciferase, serves as a proxy for viable cell number.)

For a further assay, the system named is Hek293T. The assay is described as above. To be noted: Gynecologic cancer cell panel viability, ATPlite luminescence, 48 h, control line for the selectivity index; series mostly up to 57.5 µM. In short, it runs like this:
as §2

A further assay has as its system JEG-3. The description is as above. To be noted: Gynecologic cancer cell panel viability, ATPlite luminescence, 48 h; series mostly up to 57.5 µM. The method, boiled down:
as §2

In a further assay the test system is OV90. The assay is described as above. To be noted: Gynecologic cancer cell panel viability, ATPlite luminescence, 48 h; series mostly up to 57.5 µM. The method, boiled down:
as §2

The test system of the next assay is SKOV3. Described as above. To be noted: Gynecologic cancer cell panel viability, ATPlite luminescence, 48 h; series mostly up to 57.5 µM. In short, it runs like this:
as §2

The test system of a further assay is MKL-2. Put plainly: qHTS assay to identify novel small-molecules to repurpose for Merkel cell carcinoma treatment (AID 1296009). Note: nearly all actives have a fitted effect of over 60% in size. To be noted: MCC and control cell lines, CellTiter-Glo viability, 72 h; series mostly up to 46 µM. The method, boiled down: as §1
Another assay has as its system WaGa. The description is as above. To be noted: MCC and control cell lines, CellTiter-Glo viability, 72 h; series mostly up to 46 µM. The method, boiled down: as §1
A further assay concerns UISO. The assay is described as above. To be noted: MCC and control cell lines, CellTiter-Glo viability, 72 h; series mostly up to 46 µM. The method, boiled down: as §1
The test system of the next assay is HeLa. Put plainly: Primary qHTS to identify gynecologic anti-cancer compounds using libraries of approved drugs and bioactive compounds (AID 1345084). Note: nearly all actives have a fitted effect of over 55% in size. To be noted: Gynecologic cancer cell panel viability, ATPlite luminescence, 48 h; series mostly up to 57.5 µM. In short, it runs like this:
as §2

A further assay deals with PA-1. The assay is described as above. To be noted: Gynecologic cancer cell panel viability, ATPlite luminescence, 48 h; series mostly up to 57.5 µM. The method, boiled down: as §2
The next assay deals with CAOV3. The assay is described as above. To be noted: Gynecologic cancer cell panel viability, ATPlite luminescence, 48 h; series mostly up to 57.5 µM. The method, boiled down: as §2
The subject of a further assay is CASKI. The description is as above. To be noted: Gynecologic cancer cell panel viability, ATPlite luminescence, 48 h; series mostly up to 57.5 µM. The method, boiled down:
as §2

Another assay deals with Tov-21-G. The assay is described as above. To be noted: Gynecologic cancer cell panel viability, ATPlite luminescence, 48 h; series mostly up to 57.5 µM. The method, boiled down:
as §2

The test system of the next assay is Tov112D. The description is as above. To be noted: Gynecologic cancer cell panel viability, ATPlite luminescence, 48 h; series mostly up to 57.5 µM. The method, boiled down: as §2
Another assay concerns MKL-1. Put plainly: qHTS assay to identify novel small-molecules to repurpose for Merkel cell carcinoma treatment (AID 1296009). Note: nearly all actives have a fitted effect of over 60% in size. To be noted: MCC and control cell lines, CellTiter-Glo viability, 72 h; series mostly up to 46 µM. The method, boiled down: as §1

Structures are written as SMILES. Records with an inconclusive call do not appear. A number with no mark means an inactive call. Calls of active or inactive are those of the source. Calls come from the whole dose curve; as a rule, active = well fitted curve in the direction sought with a large enough effect; inconclusive = small, poorly fitted or top-dose-only effect, or another doubt; inactive = no such curve, though single readings can be large; an effect the other way counts as inactive or inconclusive.

Experimental findings from PubChem BioAssay (NCATS) are described below.
Potency is the fitted concentration of half-maximal effect.

With `COc1ccc(-c2nc3ccc(C4=NNC(=O)CC4C)cc3[nH]2)cc1` (centres undefined), the Potency entry in the assay on MCC-26, in the assay with C33A, in the assay with Es-2, with Hek293T, in the assay on JEG-3 and in the assay on OV90 was “inactive” each time. The Potency in the assay with SKOV3 is 35.5 µM (active).

In the case of `CCC(C)SSc1ncc[nH]1` (centres undefined), in the assay with MCC-26, the Potency result was “inactive”. The values for the Potency in the assay on MKL-2 and in the assay with WaGa were 16.6 µM (active) and 23.5 µM (active), respectively.

Take `CC(C)n1c(C=C[C@H](O)C[C@H](O)CC(=O)O)c(-c2ccc(F)cc2)c2ccccc21`: the results for the Potency in the assay with MKL-2, in the assay on UISO and in the assay on WaGa were 7.43 µM (active), 10.5 µM (active) and 18.7 µM (active), respectively.

As for `CC(C)CNc1ccnc(NCc2csc(-c3ccccc3)n2)n1`, the Potency in the assay with MKL-2 was 16.6 µM (active); with UISO, 13.2 µM (active); in the assay on Es-2, 22.4 µM (active); with PA-1, 12.6 µM (active); in the assay on SKOV3, 11.2 µM (active). For the same compound, the Potency result with HeLa and in the assay with JEG-3 was “inactive” in each case.

With `CCCCC(F)(F)[C@@]1(O)CC[C@H]2[C@H](CC(=O)[C@@H]2CCCCCCC(=O)O)O1`, the Potency entry in the assay with C33A, with CAOV3, with CASKI, with Es-2, with HeLa and in the assay with Hek293T was “inactive” throughout. Also, the Potency entry in the assay on JEG-3, in the assay on OV90, with PA-1, in the assay with SKOV3, in the assay on Tov-21-G and with Tov112D was “inactive” throughout.

Turning to `NC(=O)c1noc([C@H](CCCC2CCCCC2)CC(=O)NO)n1`, the Potency entry with MCC-26, in the assay on C33A, in the assay with CASKI, with Es-2, in the assay on HeLa and in the assay on Hek293T was “inactive” throughout. In addition, the Potency result in the assay with JEG-3, with OV90, with Tov-21-G and in the assay on Tov112D was “inactive” throughout. Further, the results for the Potency in the assay on MKL-1 and with UISO were 16.6 µM (active) and 14.8 µM (active), respectively.

For the compound `Cc1cccc2c1CC[C@H](CN1CCC(c3c(Cl)cccc3Cl)CC1)C[C@@H]2O`, the Potency entry with MCC-26, in the assay on MKL-1, with MKL-2, in the assay on WaGa, in the assay with C33A and with CASKI was “inactive” throughout. Also, the Potency result with Es-2, in the assay on OV90, in the assay on Tov-21-G and in the assay on Tov112D was “inactive” each time. Also, the Potency in the assay with PA-1 was 11.2 µM (active).

In the case of `O=C(CCCN1CCN(c2ccc(F)cc2)CC1)NC1c2ccccc2CSc2ccccc21` (centres undefined), the Potency result in the assay on MCC-26, in the assay on C33A, in the assay with CASKI, with Es-2, in the assay on HeLa and in the assay with Hek293T was “inactive” in each case. The Potency result in the assay with JEG-3, in the assay on PA-1, with SKOV3, in the assay on Tov-21-G and in the assay on Tov112D was “inactive” in each case.

Turning to `O=C1NC(=O)C(c2cnc3ccccn23)=C1c1cn2c3c(cccc13)CN(C(=O)N1CCOCC1)CC2`, the Potency entry in the assay with MKL-1, in the assay with MKL-2, in the assay with C33A, in the assay on Es-2, in the assay on HeLa and in the assay on Hek293T was “inactive” throughout. For the same compound, the Potency result in the assay on JEG-3, in the assay on PA-1 and in the assay with Tov112D was “inactive” in each case. The Potency with CASKI is 3.16 µM (active); in the assay on SKOV3, 1.41 µM (active).

In the case of `C[C@@H]1C[C@H]2[C@@H]3CCC4=CC(=O)C=C[C@]4(C)[C@@]3(F)[C@@H](O)C[C@]2(C)[C@@]1(O)C(=O)CO`, the Potency entry with C33A, in the assay with CASKI, in the assay with Es-2, in the assay with HeLa, in the assay with Hek293T and in the assay on JEG-3 was “inactive” each time. The Potency result with OV90, in the assay on PA-1, in the assay on SKOV3, with Tov-21-G and in the assay with Tov112D was “inactive” throughout.

Take `COc1c(C)cnc(Cn2cnc3c(Cl)nc(N)nc32)c1C`: the Potency entry in the assay with MKL-2 is “inactive”. Also, the Potency with UISO is 0.743 µM (active); in the assay on WaGa, 0.209 µM (active).

For the compound `Clc1ccc(C2(c3ccc(-c4cn[nH]c4)cc3)CCNCC2)cc1`, the Potency result in the assay with MCC-26, with MKL-2, with JEG-3 and in the assay on Tov112D was “inactive” each time. Further, the values for the Potency in the assay on SKOV3 and in the assay on Tov-21-G were 31.6 µM (active) and 12.6 µM (active), respectively.

Consider `COC(=O)Nc1ccc(-c2nc(N3CCOCC3)c3cnn(C4CCN(C(=O)OC)CC4)c3n2)cc1`, for which the Potency in the assay with UISO was 0.526 µM (active); in the assay on WaGa, 6.62 µM (active).
